{"source": "PubChem BioAssay AID504727", "about": "(Broad Institute, 2011)", "note": "Values without a mark were called inactive. The source made the active and inactive calls.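 How the source made its calls: active means fitted half-maximal concentration AC50 at or below ten times the highest valid tested dose, with signal falling as DNA is displaced (actives reach about 34 µM in these data); inconclusive means flat fit at moderate signal loss, or poor fit quality; inactive means the rest, including signal rising instead of falling.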"}
{"test": "DNA intercalators displacing acridine orange, dose response, artefact control for KSHV LANA DNA-binding inhibitor project, biochemical, fluorescence polarization, cherry-picked samples, set 2 (AID 504727);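 on activity change, negative = DNA displacement: 0% = median of neutral control wells and -100% = mitoxantrone positive control wells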", "conditions": "AC50: Acridine orange-DNA displacement; series mostly up to 35 µM; activity change, negative = DNA displacement: at the top concentration", "units": {"activity change, negative = DNA displacement": "%"}}
{"smiles": "O=C(O)c1ccccc1C1=Nc2ccc(O)cc2Oc2cc(O)ccc21", "AC50": "13.4 µM (active)"}
{"smiles": "COc1ccc(/C=C/c2cc(C(F)(F)F)[nH]c(=O)n2)cc1OC", "activity change, negative = DNA displacement": -1.76}
{"smiles": "COC(=O)C(NC(=O)C(C)NC(=O)OCc1ccccc1)C(C)C", "note": "(stereo not drawn)", "AC50": "> 35 µM"}
{"smiles": "Cc1cccc(C)c1NC(=O)CSc1nnc(-c2ccco2)c(-c2ccco2)n1", "activity change, negative = DNA displacement": -6.38}
{"smiles": "c1ccc2[nH]c3cc4ncnc4cc3nc2c1", "AC50": "11.7 µM (active)"}
{"smiles": "N=c1ccn(Cc2ccc(Cl)cc2)cc1", "activity change, negative = DNA displacement": 5.76}
{"smiles": "CC(=O)OCCn1c2nc(=O)[nH]c(=O)c-2nc2cc(C)c(C)cc21", "AC50": "0.342 µM (active)"}
{"smiles": "CCCCN(C(=O)C(C)Oc1ccc(Br)cc1)c1c(N)n(CC(C)C)c(=O)[nH]c1=O", "note": "(stereo not drawn)", "activity change, negative = DNA displacement": 2.88}
{"smiles": "NC(=S)N/N=C/c1cn(CCC(=O)O)nc1-c1cccc(Br)c1", "activity change, negative = DNA displacement": 1.55}
{"smiles": "Nc1ccc(-c2nc3ccc(C(=O)O)cc3s2)cc1", "activity change, negative = DNA displacement": 0.547}
{"smiles": "COc1ccc(C(C)=O)cc1CN(C)C", "activity change, negative = DNA displacement": 3.98}
{"smiles": "CC(C)=C1C2C=CC1C(C(=O)Nc1cc(C)ccc1C)C2C(=O)O", "note": "(stereo not drawn)", "activity change, negative = DNA displacement": 1.34}
{"smiles": "CCCc1nnc(NC(=O)CCC(=O)NCc2ccc(OC)cc2)s1", "activity change, negative = DNA displacement": 0.474}
{"smiles": "O=[N+]([O-])c1cc(-n2cnnn2)ccc1N1CCC(Cc2ccccc2)CC1", "activity change, negative = DNA displacement": -4.6}
{"smiles": "Nc1ccc2nc3c(=O)n(C4CCCCC4)c(=O)[nH]c3nc2c1", "AC50": "3.19 µM (active)"}
{"smiles": "Nc1c(-c2ccccn2)cnn1-c1nc(-c2ccc(F)cc2)cs1", "activity change, negative = DNA displacement": 9.09}
{"smiles": "CCCc1cc(=O)oc2cc(C)cc(OCC(=O)O)c12", "activity change, negative = DNA displacement": -6.33}
{"smiles": "Oc1ccccc1C=Nc1ccccc1-c1nc2ccccc2[nH]1", "activity change, negative = DNA displacement": 2.82}
{"smiles": "CCN(CCCNC(=O)Cn1cc2c(n1)CCCC2)c1cccc(C)c1", "activity change, negative = DNA displacement": 1.96}
{"smiles": "CCc1sc(C(=O)NNC(=O)CNC(=O)c2ccccc2F)cc1C", "activity change, negative = DNA displacement": 6.94}
{"smiles": "Cc1cc[n+](-c2[nH]c(=O)sc2/C=N/N=C(\\[O-])c2ccccc2)cc1C", "AC50": "12.9 µM (active)"}
{"smiles": "CC[C@@]1(O)C(=O)OCc2c1cc1n(c2=O)Cc2cc3c(CN(C)C)c(O)ccc3nc2-1", "AC50": "3.8 µM (active)"}
{"smiles": "C/C(=N/NC(=O)c1cc(O)c(O)c(O)c1)c1ccc([N+](=O)[O-])cc1", "activity change, negative = DNA displacement": 2.7}
{"smiles": "CC(Oc1ccccc1)c1nnc(N)s1", "note": "(stereo not drawn)", "AC50": "17.5 µM (active)"}
{"smiles": "CCOC(=O)CN1NC2(CCCCCC2)NC1=S", "activity change, negative = DNA displacement": 7.74}
{"smiles": "O=C(O)c1ccc(-n2cccc2/C=C2/SC(=O)N(CC(=O)N3CCCC3)C2=O)cc1", "activity change, negative = DNA displacement": -3.47}
{"smiles": "COc1cc(OC)cc(C(=O)NC2CC3CCC(C2)N3C)c1", "note": "(stereo not drawn)", "activity change, negative = DNA displacement": 0.907}
{"smiles": "CC(C)C(C(=O)O)N1C(=O)/C(=C/C=C/c2ccco2)SC1=S", "note": "(stereo not drawn)", "activity change, negative = DNA displacement": 10.2}
{"smiles": "COC(=O)C[n+]1cccc2ccccc21", "AC50": "8.59 µM (active)"}
{"smiles": "CCC1(c2ccccc2)NC(=O)N(CC(=O)Nc2ccc(OC)nc2)C1=O", "note": "(stereo not drawn)", "AC50": "7.64 µM (active)"}
{"smiles": "N=C1/C(=C/c2ccc(-c3cccc(C(=O)O)c3)o2)C(=O)N=C2SC(CC(=O)N3CCOCC3)=NN12", "activity change, negative = DNA displacement": 6.55}
{"smiles": "Cn1c(=O)oc2cc(S(=O)(=O)CCC(=O)N3CCN(c4ccccc4F)CC3)ccc21", "activity change, negative = DNA displacement": -10}
{"smiles": "Cc1n[nH]c(C)c1N1C(=O)c2cccc3c(N4CCCCCC4)ccc(c23)C1=O", "AC50": "33.6 µM (active)"}
{"smiles": "Cc1ccc(-c2nnc(-c3ccc(NC(=O)c4ccco4)cc3)o2)cc1", "activity change, negative = DNA displacement": -0.353}
{"smiles": "Cc1cc(NC(=O)CCC(=O)N(CCC(C)C)C(C(=O)NC2CCCC2)c2cccnc2)no1", "note": "(stereo not drawn)", "activity change, negative = DNA displacement": 2.2}
{"smiles": "Nc1ccccc1C(=O)N1O[C@@H]2C=C[C@H]1CC2", "activity change, negative = DNA displacement": -1.77}
{"smiles": "Cc1nnc(NC(=O)CN2C(=O)NC3(CCCC3)C2=O)s1", "activity change, negative = DNA displacement": 2.88}
{"smiles": "CCOC(=O)C1=C(COC(=O)c2ccc([N+](=O)[O-])s2)NC(=O)NC1C", "note": "(stereo not drawn)", "activity change, negative = DNA displacement": -1.59}
